16 molecules from PubChem BioAssay can be followed below.

Calls of active or inactive are those of the source.

Assay [1] can be described thus: binders of probe aFSTL3 on microarray, primary screen, stem cell growth factor project, biochemical, small-molecule microarray, fluorescence 635/667 (AID 1064).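 Further: measures binding of the biotinylated anti-FSTL3 antibody to printed compounds.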 Conditions: higher = more signal.
Assay [2] can be described thus: binders from COS7 lysate, DM2A8 probe, primary screen, torsin A project, cell lysate, small-molecule microarray, fluorescence 635/667 (AID 1065). Conditions: higher = more signal, COS7 lysate expressing mutant human TOR1A.
A short description of assay [3]: binders of probe aFGF2 on microarray, primary screen, stem cell growth factor project, biochemical, small-molecule microarray, fluorescence 635/667 (AID 1067).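 Further: measures binding of biotinylated aFGF2 protein to printed compounds on slides; z-score merges feature fluorescence and signal-to-noise across triplicate slides.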 To be noted: higher = more signal.
Assay [4] in a line: binders of probe aFGF10 on microarray, primary screen, stem cell growth factor project, biochemical, small-molecule microarray, fluorescence 635/667 (AID 1071).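 Further: score merges 667 nm spot intensity and signal to noise from triplicate slides.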 Conditions: higher = more signal.
Assay [5] has as its target Neurogenic locus notch homolog protein 2 (Homo sapiens) (UniProt Q04721). Nature of the assay: Notch2 binders on small-molecule microarrays, primary screen, biochemical, small-molecule microarray, 635 nm fluorescence, stem cell growth factors (AID 1073). Conditions: Notch2 binding, higher = more signal.
In assay [6] the target is Pro-neuregulin-1, membrane-bound isoform (Homo sapiens) (UniProt Q02297). Nature of the assay: NRG1 binders on small-molecule microarrays, primary screen, psychiatric disease protein project, biochemical, small-molecule microarray, fluorescence 635/667 (AID 1075).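 Further: score combines 667 nm spot fluorescence with signal to noise.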 Conditions: NRG1 binding, 635 nm fluorescence, higher = more signal.
The test system of assay [7] is Neuregulin-1 EGF-like domain. Nature of the assay: binders of neuregulin-1 EGF-like domain, primary screen, biochemical, small-molecule microarray, 635 nm fluorescence (AID 1081).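 Further: binding of the protein to compounds printed on small-molecule microarray slides.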 Conditions: small-molecule microarray binding, higher = more signal.
The nature of assay [8]: FRG1 promoter luciferase signal modulators, primary screen, FRG1 inhibition for FSHD, cell-based, C2C12 myotubes, firefly/Renilla luciferase, luminescence (AID 1084). Conditions: higher = more signal, called active from +8 up or from −8 down.
The nature of assay [9]: binders of probe aFST on microarray, primary screen, stem cell growth factor project, biochemical, small-molecule microarray, fluorescence 635/667 (AID 1086).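 Further: score merges 667 nm fluorescence with signal-to-noise of each printed compound spot.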 To be noted: higher = more signal.
Assay [10] in a line: binders of probe aHhip on microarray, primary screen, stem cell growth factor project, biochemical, small-molecule microarray, fluorescence 635/667 (AID 1087).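 Further: score merges spot fluorescence at 667nm with spot signal to noise ratio.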 Conditions: higher = more signal.

Chain of Neurogenic locus notch homolog protein 2 (Homo sapiens) (Q04721 whole entry, looked up, canonical isoform): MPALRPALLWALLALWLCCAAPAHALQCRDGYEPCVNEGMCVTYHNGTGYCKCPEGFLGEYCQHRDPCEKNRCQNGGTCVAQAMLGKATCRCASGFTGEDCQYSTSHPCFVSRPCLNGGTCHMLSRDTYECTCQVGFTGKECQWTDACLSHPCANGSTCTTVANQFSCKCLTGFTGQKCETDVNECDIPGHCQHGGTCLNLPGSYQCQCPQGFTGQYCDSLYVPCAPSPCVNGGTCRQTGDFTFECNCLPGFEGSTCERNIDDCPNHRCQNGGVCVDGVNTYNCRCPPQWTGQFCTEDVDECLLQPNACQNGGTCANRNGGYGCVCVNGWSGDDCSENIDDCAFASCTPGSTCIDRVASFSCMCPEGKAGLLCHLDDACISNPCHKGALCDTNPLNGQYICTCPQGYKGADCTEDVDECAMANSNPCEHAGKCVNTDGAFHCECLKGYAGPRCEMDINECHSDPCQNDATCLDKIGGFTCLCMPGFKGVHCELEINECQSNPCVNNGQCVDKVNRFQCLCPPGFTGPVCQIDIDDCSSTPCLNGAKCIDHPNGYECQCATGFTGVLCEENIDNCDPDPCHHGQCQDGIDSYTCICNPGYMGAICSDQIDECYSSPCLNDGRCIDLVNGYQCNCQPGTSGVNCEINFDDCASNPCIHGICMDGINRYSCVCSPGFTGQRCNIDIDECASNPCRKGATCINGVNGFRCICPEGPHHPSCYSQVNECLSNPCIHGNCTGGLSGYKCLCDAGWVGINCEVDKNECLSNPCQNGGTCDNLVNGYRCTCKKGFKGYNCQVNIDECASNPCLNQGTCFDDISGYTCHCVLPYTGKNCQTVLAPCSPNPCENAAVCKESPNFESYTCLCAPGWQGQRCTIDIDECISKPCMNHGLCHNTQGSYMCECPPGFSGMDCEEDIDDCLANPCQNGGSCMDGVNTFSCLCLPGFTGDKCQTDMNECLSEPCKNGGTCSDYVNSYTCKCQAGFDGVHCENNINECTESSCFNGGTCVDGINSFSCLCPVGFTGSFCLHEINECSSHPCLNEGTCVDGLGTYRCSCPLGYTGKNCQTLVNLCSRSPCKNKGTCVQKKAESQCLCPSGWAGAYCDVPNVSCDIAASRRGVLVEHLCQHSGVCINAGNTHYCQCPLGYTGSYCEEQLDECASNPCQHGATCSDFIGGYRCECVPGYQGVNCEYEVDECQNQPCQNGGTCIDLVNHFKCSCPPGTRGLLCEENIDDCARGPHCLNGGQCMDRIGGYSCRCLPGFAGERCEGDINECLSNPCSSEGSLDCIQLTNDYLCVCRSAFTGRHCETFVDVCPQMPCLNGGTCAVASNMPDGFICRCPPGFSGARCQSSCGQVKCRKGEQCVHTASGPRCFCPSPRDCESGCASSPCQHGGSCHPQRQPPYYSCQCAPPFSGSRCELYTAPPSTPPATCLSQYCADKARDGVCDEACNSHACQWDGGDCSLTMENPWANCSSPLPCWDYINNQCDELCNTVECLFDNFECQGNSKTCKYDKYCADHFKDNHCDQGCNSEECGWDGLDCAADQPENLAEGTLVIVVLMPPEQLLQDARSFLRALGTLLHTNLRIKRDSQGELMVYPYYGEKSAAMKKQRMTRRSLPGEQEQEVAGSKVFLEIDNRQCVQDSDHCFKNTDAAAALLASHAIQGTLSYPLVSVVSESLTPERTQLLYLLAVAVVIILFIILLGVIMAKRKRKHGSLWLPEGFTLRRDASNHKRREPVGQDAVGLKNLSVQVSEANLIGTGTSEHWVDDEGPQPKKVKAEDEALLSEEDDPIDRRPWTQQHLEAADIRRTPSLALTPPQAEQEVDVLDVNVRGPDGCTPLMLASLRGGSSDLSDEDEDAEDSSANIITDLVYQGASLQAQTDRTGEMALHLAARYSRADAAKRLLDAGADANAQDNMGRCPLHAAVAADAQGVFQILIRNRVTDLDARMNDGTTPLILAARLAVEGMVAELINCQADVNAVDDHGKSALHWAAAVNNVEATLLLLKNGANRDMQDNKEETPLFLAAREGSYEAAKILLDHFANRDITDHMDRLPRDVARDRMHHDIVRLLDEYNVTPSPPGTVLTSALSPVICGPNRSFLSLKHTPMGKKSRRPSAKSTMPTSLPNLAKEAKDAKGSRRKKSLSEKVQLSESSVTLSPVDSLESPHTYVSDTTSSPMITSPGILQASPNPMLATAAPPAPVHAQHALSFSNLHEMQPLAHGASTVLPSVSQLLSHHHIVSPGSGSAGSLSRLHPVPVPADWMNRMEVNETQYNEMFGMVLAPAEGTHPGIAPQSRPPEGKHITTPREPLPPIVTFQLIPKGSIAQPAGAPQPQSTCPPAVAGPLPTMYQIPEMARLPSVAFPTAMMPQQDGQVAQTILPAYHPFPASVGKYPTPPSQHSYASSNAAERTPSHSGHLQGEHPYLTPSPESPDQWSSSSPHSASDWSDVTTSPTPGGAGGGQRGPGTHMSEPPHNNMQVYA
Chain of Pro-neuregulin-1, membrane-bound isoform (Homo sapiens) (Q02297 whole entry, looked up, the tested form may be a part, canonical isoform): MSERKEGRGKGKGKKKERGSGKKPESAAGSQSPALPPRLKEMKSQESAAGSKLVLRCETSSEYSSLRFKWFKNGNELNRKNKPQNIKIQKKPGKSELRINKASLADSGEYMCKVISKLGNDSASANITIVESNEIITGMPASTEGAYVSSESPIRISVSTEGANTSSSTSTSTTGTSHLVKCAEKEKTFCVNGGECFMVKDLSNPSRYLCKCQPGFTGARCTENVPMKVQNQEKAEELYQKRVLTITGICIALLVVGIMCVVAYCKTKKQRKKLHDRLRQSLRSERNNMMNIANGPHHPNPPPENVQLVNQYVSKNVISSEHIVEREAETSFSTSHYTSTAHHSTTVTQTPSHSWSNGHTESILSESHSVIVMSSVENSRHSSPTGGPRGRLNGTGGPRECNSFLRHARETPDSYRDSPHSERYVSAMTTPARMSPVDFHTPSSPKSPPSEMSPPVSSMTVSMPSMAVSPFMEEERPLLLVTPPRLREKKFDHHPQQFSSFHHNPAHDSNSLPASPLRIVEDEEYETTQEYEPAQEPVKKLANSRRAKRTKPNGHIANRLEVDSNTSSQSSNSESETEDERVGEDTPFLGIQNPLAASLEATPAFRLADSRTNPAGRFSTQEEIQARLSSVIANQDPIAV

With `COC(=O)C(CC#Cc1ccc2c(c1)[C@]1(C(=O)N2)[C@H](c2ccc(OCCO)cc2)N2[C@H](c3ccccc3)[C@H](c3ccccc3)OC(=O)[C@H]2[C@@H]1C(=O)N1CCCCCCC1)C(=O)OC`, the composite z-score in assay [1] was determined as 3.41; in assay [2], 1.91; in assay [3], 0.826; in [4], 1.21; in assay [5], 1.14; in assay [6], 1.93. Further, the figures for the composite z-score in [7], in assay [9] and in [10] were 1.27, 3.21 and 1.45, respectively. Besides, the z-score in [8] was -0.378 (inactive).

Turning to `COCCCNC(=O)[C@@]1(CCS(=O)(=O)c2ccccc2)COC(c2ccc(OCCCO)cc2)=N1`, the composite z-score in [1] turned out to be 1.79; in assay [2], 1.68; in assay [3] it was 0.0177; in assay [4] it was 0.529; in [5] it was 0.874; in assay [6], 2.3. Further, the composite z-score in [7] is 1.28; in [9], 1.1; in [10] it was -0.0296. Moreover, in [8], the z-score was -1.24 (inactive).

With `O=C1[C@@H]2[C@@H](CC(COc3ccccc3)=C([C@H](O)CCc3ccccc3)[C@@H]2CO)C(=O)N1Cc1ccccc1`, the composite z-score in assay [1] was -0.379; in assay [2], 0.364; in assay [3], -0.187; in assay [4], 0.0395; in assay [5] it was 0.719; in assay [6] it was 0.433. The values for the composite z-score in assay [7], in assay [9] and in assay [10] were 1.01, 0.391 and 0.0176, respectively. Also, the z-score in [8] is -0.643 (inactive).

For `O=C1O[C@@H](c2ccccc2)[C@@H](c2ccccc2)N2[C@@H](c3ccc(OCCO)cc3)[C@]3(C(=O)Nc4ccc(C#CC5(O)CCCCCC5)cc43)[C@@H](C(=O)O)[C@H]12`, the composite z-score in [1] is 0.0507; in assay [2] it was 0.733; in assay [3] it was -0.0579; in [4], 0.635; in assay [5], 0.456; in assay [6], 1.24. Also, the figures for the composite z-score in assay [7], in assay [9] and in [10] were 1.07, 0.193 and 0.0176, respectively. For the same molecule, in [8], the z-score was 0.259 (inactive).

With `COC(=O)[C@@]1(Cc2ccccc2)[C@H]2c3cc(C(=O)N(C)C)n(CCSC(=N)N)c3C[C@H]2CN1C(=O)c1ccccc1`, the composite z-score in [1] was -0.0908; in assay [2] it was -0.512; in assay [3] it was 0.243; in [4], -0.248; in assay [5], -0.175; in assay [6], 1.28. For the same molecule, the composite z-score in [7] turned out to be 1.04; in assay [9], 0.319; in assay [10] it was 0.0401. Also, the z-score in [8] is 0.453 (inactive).

As to `CN(C)CCCC[C@@H]1NC(=O)[C@@H]2C[C@H](C(=O)NCCCCCN)[C@H](c3cccc(OCCO)c3)N2C1=O`, the composite z-score in assay [1] was -0.439; in [2] it was 1.75; in assay [3], -0.121; in [4] it was 0.549; in assay [5], 0.549; in [6], 1.09. The composite z-score is 1.35 in assay [7], 0.153 in assay [9] and 0.0722 in assay [10]. Moreover, the z-score in assay [8] was -1.02 (inactive).

Turning to `CCCCC(=C=CC[C@H](O)c1ccc(CO)o1)CCO`, the composite z-score in assay [1] is -0.388; in assay [2] it was 1.03; in assay [3], -0.109; in [4] it was 0.0582; in [5] it was 0.165; in assay [6], 1.75. The composite z-score is 1.2 in [7], 0.0508 in assay [9] and 0.0373 in assay [10]. The z-score in [8] was 0.0699 (inactive).

Take `CC(C)=CCCC(C)=CC(O)C1C=CC2C(=O)NC(=O)C2N1Nc1ccc(Cl)cc1Cl` (stereo not given): the composite z-score was 0.235 in [1]; 0.401 in [2]; 0.234 in [3]; 0.214 in assay [4]; 0.933 in assay [5]; 1.86 in [6]. Moreover, the results for the composite z-score in [7], in assay [9] and in assay [10] were 0.915, 0.901 and 0.0373, respectively. Also, the z-score in assay [8] was 1.89 (inactive).

Consider `COC(=O)[C@@]1(Cc2ccccc2)[C@H]2c3cc(C(=O)N(C)C)n(CCO)c3C[C@H]2CN1C(=O)c1ccccc1`, for which the composite z-score worked out at 0.348 in assay [1]; 0.0312 in assay [2]; 0.152 in assay [3]; 1.14 in assay [4]; 1.39 in [5]; 1.93 in assay [6]. The composite z-score in assay [7] is 1.17; in assay [9], 0.647; in assay [10], -0.418. In addition, the z-score in assay [8] was 1.27 (inactive).

In the case of `CC1CC/C=C\[C@H]2OC34C=CCN(c5ccc6ccccc6c5)C(=O)[C@H]3N(C(C)CO)C(=O)[C@@H]4C2C(=O)O1` (stereo not given in full), the composite z-score was 0.018 in [1]; -1.51 in assay [2]; -0.178 in assay [3]; -0.489 in assay [4]; -0.858 in assay [5]; -0.318 in assay [6]. The values for the composite z-score in [7], in [9] and in assay [10] were -0.0133, -0.187 and -0.0994, respectively. Besides, the z-score in assay [8] was 1.14 (inactive).

Take `O=C(NC1CC1)[C@@H]1c2ccccc2C(=O)N(CC23CC4CC(CC(C4)C2)C3)[C@H]1c1ccc(CO)cc1`: the composite z-score is -0.314 in assay [1]; 0.179 in assay [2]; 0.0319 in assay [3]; 0.581 in [4]; 1.44 in assay [5]; 0.264 in assay [6]. Further, the composite z-score in assay [7] is 1.29; in [9], 0.556; in assay [10], -0.0645. Also, the z-score in assay [8] is -3.56 (inactive).

`COc1ccc(C(O)C2C=CC3C(=O)NC(=O)C3N2Nc2ccc(Cl)cc2Cl)c2ccccc12` (stereo not given): the composite z-score is 0.877 in [1]; 0.433 in assay [2]; -0.106 in assay [3]; 0.273 in assay [4]; 1.02 in [5]; 0.999 in assay [6]. For the same molecule, the composite z-score in [7] is 1.04; in assay [9] it was 0.951; in assay [10], -0.216. Also, in assay [8], the z-score is -0.0308 (inactive).

As for `CO[C@H]1O[C@H](CO)[C@@H](OC(=O)Nc2ccccc2)[C@H](OC(=O)Nc2ccccc2)[C@H]1OC(=O)Nc1ccccc1`, the composite z-score in [1] is -0.114; in [2], 0.0396; in [3], 0.118; in assay [4], 1.17; in assay [5] it was 0.971; in assay [6] it was 0.888. The composite z-score in assay [7] is 1.34; in [9], 0.0643; in [10] it was -0.0296. Besides, the z-score in [8] was 0.921 (inactive).

In the case of `C=C(C)[C@@H]1CC=C(C(O)C2C=CC3C(=O)N(C)C(=O)C3N2Nc2ccc([N+](=O)[O-])cc2[N+](=O)[O-])CC1` (stereo not given in full), the composite z-score in [1] was 0.661; in assay [2], 0.294; in assay [3] it was -0.144; in assay [4] it was 0.431; in assay [5] it was 1.68; in assay [6], 1.74. Moreover, the composite z-score in assay [7] was 1.36; in assay [9], 1.46; in assay [10], -0.0003. Besides, the z-score in assay [8] is 0.404 (inactive).

Consider `C[N+](C)(C)CCCC[C@@H]1NC(=O)[C@@H]2C[C@H](C(=O)NCc3ccc(F)cc3)[C@H](c3ccc(O)cc3)N2C1=O`, for which the composite z-score was 0.315 in [1]; -0.4 in assay [2]; -0.148 in assay [3]; -0.447 in [4]; -1.3 in assay [5]; 1.3 in assay [6]. Further, the composite z-score in [7] was 1.38; in assay [9] it was -0.936; in [10], -0.201. In addition, the z-score in assay [8] is 0.337 (inactive).

On to `CC(C)NC(=O)[C@@]1(C)c2ccccc2C(=O)N(Cc2ccccc2)[C@H]1c1ccc(CO)cc1`, for which the composite z-score in assay [1] is 0.267; in [2] it was 0.824; in assay [3], -0.169; in [4], -0.548; in assay [5] it was -1.12; in assay [6], 1. Also, the figures for the composite z-score in [7], in assay [9] and in [10] were 0.814, -0.875 and -0.291, respectively. In assay [8], the z-score is -2.47 (inactive).
